Laboratory results reported in the supplement of paper PMC3545927.
This is one part of the list. How many sequences the whole screen found active is unknown.

Biological target: furin, P09958
Experiment: furin cleavage Z-score vs untreated control; higher = more cleavage, active = 3.5 or more, inactive = 1 or less, 8 variable residues between constant flanks
Procedure: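 Multiplexed peptide-cDNA fusion cleavage assay. 8-mer variable peptides flanked by constant Cys-Ala (N-term) and Ala-Gly-Asn-Ala-Ser-Ala-Ser-Ala (C-term) and conjugated to a cDNA oligonucleotide were bead-immobilised via the N-terminus. They were treated with purified furin at a 1:10 enzyme:substrate ratio in 50 mM HEPES pH 7.5, 1 mM CaCl2, 100 mM NaCl for 7.5, 15 or 30 min. Released cDNA was counted by next-generation sequencing, and log counts versus no-furin controls were lowess-adjusted and converted to robust Z-scores.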

furin, P09958, sequence (P09958 whole entry): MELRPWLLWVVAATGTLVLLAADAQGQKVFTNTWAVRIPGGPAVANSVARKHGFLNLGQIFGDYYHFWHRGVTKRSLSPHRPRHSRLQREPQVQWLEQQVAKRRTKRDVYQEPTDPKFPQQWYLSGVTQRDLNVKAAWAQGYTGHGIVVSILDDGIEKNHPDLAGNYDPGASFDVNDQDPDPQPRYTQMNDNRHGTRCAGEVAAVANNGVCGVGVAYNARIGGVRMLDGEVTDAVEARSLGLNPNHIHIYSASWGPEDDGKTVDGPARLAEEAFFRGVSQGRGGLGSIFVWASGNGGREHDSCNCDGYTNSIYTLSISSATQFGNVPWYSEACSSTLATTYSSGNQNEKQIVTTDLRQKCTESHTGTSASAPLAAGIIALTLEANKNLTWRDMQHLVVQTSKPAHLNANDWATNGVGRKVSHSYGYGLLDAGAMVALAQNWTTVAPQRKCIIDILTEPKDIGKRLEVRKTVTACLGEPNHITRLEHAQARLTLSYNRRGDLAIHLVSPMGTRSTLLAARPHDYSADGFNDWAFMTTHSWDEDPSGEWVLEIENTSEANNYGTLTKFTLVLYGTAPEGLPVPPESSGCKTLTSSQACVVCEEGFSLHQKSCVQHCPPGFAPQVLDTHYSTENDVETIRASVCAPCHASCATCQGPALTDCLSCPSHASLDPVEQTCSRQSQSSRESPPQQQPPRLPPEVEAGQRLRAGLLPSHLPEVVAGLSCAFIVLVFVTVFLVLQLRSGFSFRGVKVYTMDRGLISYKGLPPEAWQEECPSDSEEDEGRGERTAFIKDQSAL

Sequence: CAFEMEECSQAGNASASA [HC1787]
- furin cleavage Z-score (7.5 min): -0.0244 (inactive)
- furin cleavage Z-score (15 min): -1.03 (inactive)
- furin cleavage Z-score (30 min): 0.747 (inactive)

Sequence: CAEVPCHRSSAGNASASA [HC2397]
- furin cleavage Z-score (7.5 min): 0.159 (inactive)
- furin cleavage Z-score (15 min): 1.25
- furin cleavage Z-score (30 min): 1.43

Sequence: CALYSRVGRSAGNASASA [FS-617]
- furin cleavage Z-score (7.5 min): 8 (active)
- furin cleavage Z-score (15 min): 8.87 (active)
- furin cleavage Z-score (30 min): 7.73 (active)

Sequence: CASTGYPKRSAGNASASA [FS-1616]
- furin cleavage Z-score (7.5 min): 0.639 (inactive)
- furin cleavage Z-score (15 min): -0.301 (inactive)
- furin cleavage Z-score (30 min): -0.705 (inactive)

Sequence: CASHSREGRSAGNASASA [FS-1281]
- furin cleavage Z-score (7.5 min): 2.57
- furin cleavage Z-score (15 min): 1.17
- furin cleavage Z-score (30 min): 3.76 (active)

Sequence: CAEVRRVGRSAGNASASA [FS-766]
- furin cleavage Z-score (7.5 min): 5.5 (active)
- furin cleavage Z-score (15 min): 6.28 (active)
- furin cleavage Z-score (30 min): 4.53 (active)

Sequence: CAEVCCHRPSAGNASASA [HC2360]
- furin cleavage Z-score (7.5 min): 0.494 (inactive)
- furin cleavage Z-score (15 min): 0.659 (inactive)
- furin cleavage Z-score (30 min): -0.0079 (inactive)

Sequence: CAEVRCHRPSAGNASASA [HC2353]
- furin cleavage Z-score (7.5 min): 1.89
- furin cleavage Z-score (15 min): 0.104 (inactive)
- furin cleavage Z-score (30 min): -0.327 (inactive)

Sequence: CASTGRVGRSAGNASASA [FS-1168]
- furin cleavage Z-score (7.5 min): 4.32 (active)
- furin cleavage Z-score (15 min): 6.64 (active)
- furin cleavage Z-score (30 min): 7 (active)

Sequence: CAAIFQGPIDAGNASASA [NG8]
- furin cleavage Z-score (7.5 min): -1.22 (inactive)
- furin cleavage Z-score (15 min): 0.323 (inactive)
- furin cleavage Z-score (30 min): -1.13 (inactive)

Sequence: CAMEECSQNLAGNASASA [HC1761]
- furin cleavage Z-score (7.5 min): -0.233 (inactive)
- furin cleavage Z-score (15 min): 0.845 (inactive)
- furin cleavage Z-score (30 min): 0.876 (inactive)

Sequence: CAECEVPCHRAGNASASA [HC2460]
- furin cleavage Z-score (7.5 min): 1.55
- furin cleavage Z-score (15 min): -0.187 (inactive)
- furin cleavage Z-score (30 min): 2.66

Sequence: CAPPQRTQRSAGNASASA [FS-1049]
- furin cleavage Z-score (7.5 min): 4.31 (active)
- furin cleavage Z-score (15 min): 5.78 (active)
- furin cleavage Z-score (30 min): 6.79 (active)

Sequence: CALPCRPQRSAGNASASA [FS-612]
- furin cleavage Z-score (7.5 min): 0.0451 (inactive)
- furin cleavage Z-score (15 min): 0.649 (inactive)
- furin cleavage Z-score (30 min): 1.4

Sequence: CAPAQRLARSAGNASASA [FS-1471]
- furin cleavage Z-score (7.5 min): 10.2 (active)
- furin cleavage Z-score (15 min): 11.3 (active)
- furin cleavage Z-score (30 min): 9.54 (active)

Sequence: CAPPQKAKRSAGNASASA [FS-70]
- furin cleavage Z-score (7.5 min): 10.3 (active)
- furin cleavage Z-score (15 min): 12.4 (active)
- furin cleavage Z-score (30 min): 10.2 (active)

Sequence: CAHPSPLKRSAGNASASA [FS-597]
- furin cleavage Z-score (7.5 min): -0.0472 (inactive)
- furin cleavage Z-score (15 min): 2.27
- furin cleavage Z-score (30 min): 1.02

Sequence: CAKPSKLKRSAGNASASA [FS-546]
- furin cleavage Z-score (7.5 min): 7.13 (active)
- furin cleavage Z-score (15 min): 8.9 (active)
- furin cleavage Z-score (30 min): 7.35 (active)

Sequence: CAEIVTSTWVAGNASASA [HC2164]
- furin cleavage Z-score (7.5 min): -0.266 (inactive)
- furin cleavage Z-score (15 min): -1.49 (inactive)
- furin cleavage Z-score (30 min): 1.35

Sequence: CAVVCCSMSPAGNASASA [HC2099]
- furin cleavage Z-score (7.5 min): -0.463 (inactive)
- furin cleavage Z-score (15 min): -1.06 (inactive)
- furin cleavage Z-score (30 min): -1.28 (inactive)

Sequence: CAREARGSSRAGNASASA [FS-2907]
- furin cleavage Z-score (7.5 min): -0.25 (inactive)
- furin cleavage Z-score (15 min): -0.261 (inactive)
- furin cleavage Z-score (30 min): -1.18 (inactive)

Sequence: CAEKTTPCSGAGNASASA [HC1974]
- furin cleavage Z-score (7.5 min): -1.24 (inactive)
- furin cleavage Z-score (15 min): -0.951 (inactive)
- furin cleavage Z-score (30 min): -0.151 (inactive)

Sequence: CALGLLQTASAGNASASA [HC1027]
- furin cleavage Z-score (7.5 min): -0.682 (inactive)
- furin cleavage Z-score (15 min): -0.203 (inactive)
- furin cleavage Z-score (30 min): 0.0385 (inactive)

Sequence: CAVMAQLLRIAGNASASA [HC327]
- furin cleavage Z-score (7.5 min): -0.76 (inactive)
- furin cleavage Z-score (15 min): -0.535 (inactive)
- furin cleavage Z-score (30 min): -1.17 (inactive)

Sequence: CAEVVTSTCVAGNASASA [HC2240]
- furin cleavage Z-score (7.5 min): -0.298 (inactive)
- furin cleavage Z-score (15 min): -0.394 (inactive)
- furin cleavage Z-score (30 min): -0.1 (inactive)

Sequence: CANPSVAATLAGNASASA [HC788]
- furin cleavage Z-score (7.5 min): -2.1 (inactive)
- furin cleavage Z-score (15 min): 0.787 (inactive)
- furin cleavage Z-score (30 min): 0.461 (inactive)

Sequence: CAQPHRAQRSAGNASASA [FS-1153]
- furin cleavage Z-score (7.5 min): 6.97 (active)
- furin cleavage Z-score (15 min): 6.29 (active)
- furin cleavage Z-score (30 min): 6.74 (active)

Sequence: CAKNIRRGRSAGNASASA [FS-342]
- furin cleavage Z-score (7.5 min): 8.62 (active)
- furin cleavage Z-score (15 min): 9.43 (active)
- furin cleavage Z-score (30 min): 6.74 (active)

Sequence: CAEYRRRGRSAGNASASA [FS-1123]
- furin cleavage Z-score (7.5 min): 4.99 (active)
- furin cleavage Z-score (15 min): 5.3 (active)
- furin cleavage Z-score (30 min): 5.5 (active)

Sequence: CAEDTTPCSGAGNASASA [HC1971]
- furin cleavage Z-score (7.5 min): 0.299 (inactive)
- furin cleavage Z-score (15 min): -1.06 (inactive)
- furin cleavage Z-score (30 min): -0.5 (inactive)

Sequence: CAADGGCSGGAGNASASA [HC811]
- furin cleavage Z-score (7.5 min): -1.33 (inactive)
- furin cleavage Z-score (15 min): -0.697 (inactive)
- furin cleavage Z-score (30 min): -0.396 (inactive)

Sequence: CAERVTSTWVAGNASASA [HC2173]
- furin cleavage Z-score (7.5 min): -0.173 (inactive)
- furin cleavage Z-score (15 min): -0.632 (inactive)
- furin cleavage Z-score (30 min): -2.09 (inactive)

Sequence: CARPRRLSTAAGNASASA [FS-3022]
- furin cleavage Z-score (7.5 min): -0.374 (inactive)
- furin cleavage Z-score (15 min): 0.291 (inactive)
- furin cleavage Z-score (30 min): 1.13

Sequence: CARTGRSREVAGNASASA [FS-3105]
- furin cleavage Z-score (7.5 min): 0.737 (inactive)
- furin cleavage Z-score (15 min): -1.37 (inactive)
- furin cleavage Z-score (30 min): 1.18

Sequence: CARTGRSIVYAGNASASA [FS-2465]
- furin cleavage Z-score (7.5 min): 2.57
- furin cleavage Z-score (15 min): 5.05 (active)
- furin cleavage Z-score (30 min): 6.39 (active)

Sequence: CACPNSSIVYAGNASASA [HC264]
- furin cleavage Z-score (7.5 min): 0.0997 (inactive)
- furin cleavage Z-score (15 min): 0.251 (inactive)
- furin cleavage Z-score (30 min): -0.406 (inactive)

Sequence: CARPQRLIDHAGNASASA [FS-3020]
- furin cleavage Z-score (7.5 min): -0.401 (inactive)
- furin cleavage Z-score (15 min): -0.141 (inactive)
- furin cleavage Z-score (30 min): -0.235 (inactive)

Sequence: CARPVRGIHTAGNASASA [FS-3030]
- furin cleavage Z-score (7.5 min): 1.52
- furin cleavage Z-score (15 min): 0.149 (inactive)
- furin cleavage Z-score (30 min): 3.15

Sequence: CARPPRSATAAGNASASA [FS-2058]
- furin cleavage Z-score (7.5 min): 1.66
- furin cleavage Z-score (15 min): 4.98 (active)
- furin cleavage Z-score (30 min): 3.61 (active)

Sequence: CAAAPGAATAAGNASASA [HC1071]
- furin cleavage Z-score (7.5 min): -1.75 (inactive)
- furin cleavage Z-score (15 min): 0.135 (inactive)
- furin cleavage Z-score (30 min): -1.91 (inactive)

Sequence: CARPPRSIVTAGNASASA [FS-2439]
- furin cleavage Z-score (7.5 min): 2.64
- furin cleavage Z-score (15 min): 4.75 (active)
- furin cleavage Z-score (30 min): 6.76 (active)

Sequence: CARPKKRAETAGNASASA [FS-1760]
- furin cleavage Z-score (7.5 min): -0.848 (inactive)
- furin cleavage Z-score (15 min): 2.01
- furin cleavage Z-score (30 min): 0.187 (inactive)

Sequence: CARPPRSPDHAGNASASA [FS-2740]
- furin cleavage Z-score (7.5 min): 4.56 (active)
- furin cleavage Z-score (15 min): 5.51 (active)
- furin cleavage Z-score (30 min): 4.52 (active)
